High-throughput results: PubChem BioAssay, National Center for Advancing Translational Sciences (NCATS)
hNpr1 antagonist – human Npr1 receptor antagonism | HEK293 hNpr1 GloSensor cGMP, ANP-stimulated luminescence | Potency, µM (top dose mostly 46.3 µM), for inactives: at the highest dose activity change, negative = inhibition, hits mostly inhibitors | hit rate 1.6% among 76,000; calls by dose curve; note: nearly all actives have a fitted effect of over 60% in size
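Compound pre-incubated 30 min at room temperature on GloSensor-loaded HEK293 cells stably carrying hNpr1 and the pGS-40F cGMP biosensor. Stimulation uses hNppA at 0.1 nM final; luminescence is taken at baseline and 20 min post-agonist.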
NIH3T3 tox – NIH 3T3 cell cytotoxicity. AID 1345082. NIH 3T3 viability, CellTiter-Glo ATP luminescence, 48-72 h. Potency, µM (titrated, usually from 96.7 µM), inactives show at the highest dose activity change, negative = cytotoxicity, actives largely listed as inhibitors. hit rate 4.3% among 94,000; note: nearly all actives have a fitted effect of over 55% in size
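Cytotoxicity was measured by CellTiter-Glo ATP luminescence after 48 or 72 h compound exposure at 37 °C. Mouse NIH 3T3 fibroblasts were seeded at 400 cells/well and dosed by 23 nL pin transfer.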
GPT2 inh – GPT2 alanine aminotransferase inhibition; Q8TD30; Recombinant GPT2, coupled pyruvate oxidase/HRP Amplex Red fluorescence; Potency, µM (titrated, usually from 57.7 µM), inactives show at the highest dose activity change, negative = inhibition, usual class: inhibitors; hit rate 0.25% among 100,000; AID 1671188; note: nearly all actives have a fitted effect of over 60% in size
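Fluorescence of coupled pyruvate oxidase/HRP/Amplex Red system (50uM Amplex, 30 min, dark) reports pyruvate formed by GPT2. Enzyme reaction: 10ng/uL GPT2, 2mM L-alanine, 250uM a-KG, 30 min room temperature, pH 7.5; 50uM AOA control.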
Luciferase inh – blocks purified firefly luciferase enzyme activity; P08659; purified P. pyralis luciferase, luminescence, biochemical; Potency, µM (doses to about 115 µM), most hits filed as inhibitors; hit rate 2.5% among 76,000; AID 1347043; note: nearly all actives have a fitted effect of over 65% in size
Target sequence (P08659 whole entry, looked up): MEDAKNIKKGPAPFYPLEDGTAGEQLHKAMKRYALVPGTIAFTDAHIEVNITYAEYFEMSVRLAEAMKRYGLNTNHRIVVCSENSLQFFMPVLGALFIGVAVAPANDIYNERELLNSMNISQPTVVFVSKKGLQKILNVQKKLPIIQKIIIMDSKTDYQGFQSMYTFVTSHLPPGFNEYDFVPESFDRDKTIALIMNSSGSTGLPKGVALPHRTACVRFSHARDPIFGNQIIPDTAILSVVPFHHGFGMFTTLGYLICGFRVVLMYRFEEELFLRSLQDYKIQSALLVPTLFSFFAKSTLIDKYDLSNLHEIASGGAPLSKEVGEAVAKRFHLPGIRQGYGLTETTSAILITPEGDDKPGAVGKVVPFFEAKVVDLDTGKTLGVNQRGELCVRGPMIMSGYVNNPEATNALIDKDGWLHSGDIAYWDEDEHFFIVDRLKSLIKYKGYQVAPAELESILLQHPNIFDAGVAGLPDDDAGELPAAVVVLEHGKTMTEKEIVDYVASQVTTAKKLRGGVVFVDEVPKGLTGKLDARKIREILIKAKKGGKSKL
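Cell-free enzyme assay, 10nM P. pyralis luciferase, luciferin and ATP each at 10uM. Inhibition profiled over a 6-point titration, read as luminescence.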
HEK cytotox – HEK 293 cell cytotoxicity. AID 1345083. HEK 293 viability, ATP luminescence (CellTiter-Glo), 48-72 h. hit rate 6.6% among 94,000. Potency, µM (titrated, usually from 115 µM), for the others: at the top dose activity change, negative = cytotoxicity, actives largely listed as inhibitors; note: nearly all actives have a fitted effect of over 60% in size
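250 HEK 293 cells/well; compound by pintool; incubated 48 or 72 hr at 37 degree Celsius; CellTiter-Glo added, 10 min RT, luminescence imaged.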
* marks the source's active call; other numbers are inactive results; i = inactive; ? = inconclusive; · = no result shown; [ ] = dose if it differs, or a comment. Most compounds without a hit are left out; they make up all but 10% or so of the library. Unless noted, calls come from the whole dose curve; as a rule, active = well fitted curve in the direction sought with a large enough effect; inconclusive = small, poorly fitted or top-dose-only effect, or another doubt; inactive = no such curve, though single readings can be large; an effect the other way counts as inactive or inconclusive. % is set by controls: 0 for no effect and ±100 for the full control effect; potency is the fitted concentration of half-maximal effect.

SMILES	hNpr1 antagonist	NIH3T3 tox	GPT2 inh	Luciferase inh	HEK cytotox
COc1ccc(C(=O)N2CCC3(CC2)CC(=O)c2ccc(Cl)cc2O3)cc1	-10%	?	?	i	50µM*
FC(F)Oc1cccc(CNC2CCC3(CCNCC3)CC2)c1	-5%	?	-8%	i	50µM*
CC(C)Oc1cc(-c2ccc(C(C)N3CCOCC3)cc2)nc(N)n1 (centres undefined)	1%	?	i	35µM*	?
COc1ccccc1CN1Cc2cc(NC(=O)c3ccc4c(c3)OCO4)ccc2OC(C)C1=O (centres undefined)	-14%	?	i	i	40µM*
O=C(Nc1cccc(Cl)c1)c1cnc2c(c1)N([S+](=O)([O-])c1cccnc1)CCC2	5%[70.6 µM]	?	?	i	100µM*
CCc1nn(-c2ccccc2)c(Oc2cccc(C)c2)c1CCC(=O)N1CCOCC1	-22%	?	5%	i	40µM*
CN1CCC(Cc2ccc(C(=O)NCC3CCCCC3)cc2)CC1	-7%	40µM*	-4%	?	?
O=C(NCc1ccccc1)C1CCCN(Cc2cccc(-c3cccs3)c2)C1 (centres undefined)	·	32µM*	·	·	?
Cc1ccc(-c2ccccc2CN2CCN([S+](=O)([O-])c3c(C)noc3C)CC2)cc1Cl	·	?	i	·	?
COc1ccc(Cn2c(=O)c(C(=O)N3CCOCC3)nc3cccnc32)cc1	·	-12%	i	·	-10%
CN(C(=O)[C@@H]1C[C@@H](c2ccc(F)cc2)N([S+](=O)([O-])c2ccccc2)C1)c1ccccc1	-25%[70.6 µM]	35µM*	-22%[88.5 µM]	i	?
Cc1ccc(NC(=O)c2cc(-c3ccc(Cl)cc3Cl)c3nncn3n2)cc1	·	-19%	1%	·	0%
CC1(C(=O)NCCc2ccccn2)CCc2cnc(NCc3ccccc3)nc21 (centres undefined)	-2%[70.6 µM]	40µM*	2%[88.5 µM]	i	-30%[172 µM]
COC(=O)N1CCN(C(=O)c2nc3cccnc3n(C3CC3)c2=O)CC1	·	-16%	-3%	·	-10%
COC(=O)CNC(=O)C1CCCN(Cc2cccc(-c3cccs3)c2)C1 (centres undefined)	·	?	i	·	-11%
CN1CCN(c2ccc(-c3noc([C@@H]4CCCN4C4CCCCC4)n3)cn2)CC1	2%[70.6 µM]	79µM*	i	i	79µM*
COc1ccccc1OCCNC(=O)C1CCCN(C(=O)c2ccccc2)CCC(=O)NCC1 (centres undefined)	5%	0%	i	i	i
CC(C)c1ccc(-c2nc(C3CC(=O)N(c4ccc(F)cc4)C3)no2)cc1 (centres undefined)	?	-20%	i	i	35µM*
O=C(NCCN1CCOCC1)c1ccc(-c2ccc(N3CCCCC3)nc2)cc1	-11%	?	i	32µM*	?
COc1ccc(CCC(=O)N2CCC3(CC2)C(OC)CN3c2cccc(F)c2)cc1 (centres undefined)	·	?	i	·	?
COc1ccc(OCc2cc(C(=O)NCCc3nc(C)c(C)s3)no2)c(Cl)c1	0%	?	i	?	32µM*
Cc1nc2scc(CC(=O)NCC(C)C)n2c(=O)c1-c1cc(C)n(-c2cccc(Cl)c2)n1	7%	-10%	i	i	?
COCC(=O)N1CCN(c2ccc3nnc(-c4ccccc4)n3n2)CC1	·	-23%	·	·	-12%
Cn1ccnc1-c1ccc(N2CCCC(CO)(CCOc3ccccc3)C2)nn1 (centres undefined)	?	?	-5%	i	32µM*
Cn1nc(C(=O)N2CCC3(CC2)N=C(c2ccccc2)NO3)c2ccccc21	-4%	-3%	i	35µM*	?
SMILES	hNpr1 antagonist	NIH3T3 tox	GPT2 inh	Luciferase inh	HEK cytotox
Cc1ccccc1CN1Cc2nc(Nc3ccccc3)ccc2OCC1=O	-21%[70.6 µM]	?	i	i	71µM*
O=C1Nc2ccc(-c3cccc(C(F)(F)F)c3)cc2C(=O)N2CCN(C(=O)c3cccnc3)C[C@H]12	-4%	-19%	5%	i	?
Cc1cc(C)cc(-c2ccc(CN3CCCC3C(=O)NCc3ccc4c(c3)OCO4)cc2)c1 (centres undefined)	·	35µM*	4%	·	50µM*
OC1(c2csc(CN3CCN(c4ccccn4)CC3)n2)CCN(Cc2ccccc2)CC1	-2%	-27%	i	i	?
CNC(=O)c1cc(C2CC2)nc2onc(C3CCN(C(=O)c4cccc(OC)c4)CC3)c12	·	-13%	·	·	-5%
Cc1cc(Cn2cc3c4c(cccc42)[C@H](CC(C)C)N[C@H](C(=O)NCC2CC2)C3)no1	-6%[70.6 µM]	89µM*	0%[88.5 µM]	i	79µM*
Cc1cccc(-n2nc(C)c(CCC(=O)NC3CC3)c2Oc2ccc(F)cc2F)c1	-4%	?	i	i	?
Cc1ccccc1C(=O)N1CCC(C(=O)N2CCC(c3ccccc3)CC2)CC1	·	?	-8%	·	?
CCCS(=O)(=O)N1CCC2(CC1)C(=O)N(c1cccc(F)c1)C2c1ccccc1 (centres undefined)	·	-27%	-1%	·	25µM*
Cc1ccc(-c2cc(C(=O)NC3CC3)nn3cnnc23)cc1	·	?	3%[88.5 µM]	·	?
COc1ccc(Cl)cc1C(=O)N1CCCN(c2cc(-c3ccc(C)c(C)c3)[nH]n2)CC1	-20%	40µM*	?	i	?
O=C(CC1CCCCN(Cc2ccccc2)C1=O)Nc1ccc(F)cc1F (centres undefined)	0%	-27%	5%	i	?
Cc1cccc(CNC(=O)Cc2ccc(N(Cc3ccccc3)C(=O)c3ccco3)cc2)c1	-3%	45µM*	i	i	?
CC(NC(=O)c1csc(N2CCN(c3ccccc3F)CC2)n1)c1ccccc1 (centres undefined)	3%	?	-5%	i	45µM*
O=C(NC1CCN(c2ccc3nnc(C4CC4)n3n2)C1)c1cccnc1 (centres undefined)	·	-27%	·	·	-8%
COc1cccc(O)c1CN1CCC(C(Cc2ccc(F)cc2)N(C)Cc2cn(C)nc2C)CC1 (centres undefined)	0%	1%	-8%	i	7%
C[C@H](C(=O)N(C)CCC#N)C1CC[C@@]2(C)Cc3sc(NC(=O)C4CC4)nc3[C@@H](C)[C@@H]2[C@H]1O (some centres undefined)	-11%	-10%	2%	?	-2%
O=C(c1ccc2ccccc2n1)N1CCC(Cc2nc(-c3ccccc3)n[nH]2)CC1	·	?	i	·	?
CN(C)C(=O)CO[C@H]1COCCN(Cc2ccccn2)C1	3%[70.6 µM]	4%[138 µM]	1%[88.5 µM]	i	i
CCC(=O)N1CCc2c(C(=O)NCc3cccc(OC)c3OC)cccc21	-10%	-22%	i	i	?
